# From paper PMC4336329 (PLoS ONE, 2015)
# Among all 310,000 compounds or so, about 2,200 (0.71%) showed an effect of 50% or more. The effect is printed as a negative number. Many of the other results were omitted from the sample, so strong results are more common in it than they were.
# Target: human ether-à-go-go-related gene (hERG) potassium channel (human, UniProt Q12809)
# Assay: primary screen, population patch clamp on CHO cells stably expressing hERG; higher = less effect of the substance
# Sequence of human ether-à-go-go-related gene (hERG) potassium channel (Q12809 whole entry, looked up): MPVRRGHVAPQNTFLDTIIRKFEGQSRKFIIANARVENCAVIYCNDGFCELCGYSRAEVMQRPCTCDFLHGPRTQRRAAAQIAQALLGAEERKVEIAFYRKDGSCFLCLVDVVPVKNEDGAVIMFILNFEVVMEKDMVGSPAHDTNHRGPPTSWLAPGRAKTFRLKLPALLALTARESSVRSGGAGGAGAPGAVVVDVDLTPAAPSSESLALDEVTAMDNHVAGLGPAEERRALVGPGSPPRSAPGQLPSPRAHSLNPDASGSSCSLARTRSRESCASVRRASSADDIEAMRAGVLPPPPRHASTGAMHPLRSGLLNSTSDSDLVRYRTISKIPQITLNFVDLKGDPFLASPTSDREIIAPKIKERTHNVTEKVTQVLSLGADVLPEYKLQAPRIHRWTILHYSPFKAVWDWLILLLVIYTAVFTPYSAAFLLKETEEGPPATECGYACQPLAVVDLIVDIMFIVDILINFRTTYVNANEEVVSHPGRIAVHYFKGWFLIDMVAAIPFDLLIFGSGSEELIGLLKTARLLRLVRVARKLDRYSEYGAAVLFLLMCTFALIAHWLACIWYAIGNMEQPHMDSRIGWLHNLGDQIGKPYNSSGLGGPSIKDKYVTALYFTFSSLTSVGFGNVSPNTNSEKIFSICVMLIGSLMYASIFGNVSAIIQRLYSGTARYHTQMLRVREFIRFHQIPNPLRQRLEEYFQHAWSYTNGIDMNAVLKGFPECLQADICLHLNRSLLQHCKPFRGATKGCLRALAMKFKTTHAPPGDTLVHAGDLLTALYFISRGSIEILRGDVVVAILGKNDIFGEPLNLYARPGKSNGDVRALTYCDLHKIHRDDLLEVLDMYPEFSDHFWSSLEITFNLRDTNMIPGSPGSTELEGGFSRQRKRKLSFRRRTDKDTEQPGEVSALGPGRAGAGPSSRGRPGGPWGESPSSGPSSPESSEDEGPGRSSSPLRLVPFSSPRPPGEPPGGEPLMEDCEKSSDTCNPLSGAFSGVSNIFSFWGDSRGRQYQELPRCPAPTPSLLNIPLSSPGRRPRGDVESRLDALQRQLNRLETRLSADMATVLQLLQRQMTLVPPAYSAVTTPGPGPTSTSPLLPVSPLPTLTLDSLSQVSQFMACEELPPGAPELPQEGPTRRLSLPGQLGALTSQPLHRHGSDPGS
row,SMILES,"hERG current change (%, negative = inhibition) at 1uM [%]"
1,Cc1ccc(Nc2nc(N)nc(CN3CCN(c4ccccc4)CC3)n2)cc1Cl,-10.8
2,COc1ccc2nc3sc(C(=O)N4CCN(C)CC4)cc3cc2c1,-12
3,CCOc1cc(C(=O)NCCc2ccc(S(N)(=O)=O)cc2)cc(OCC)c1OCC,3.65
4,O=C(Cn1nc(C(F)F)cc1C1CC1)NCCC1=CCCCC1,9.48
5,Cc1ccc(OCCNS(=O)(=O)c2ccc(N3CCCC3=O)cc2)cc1,7.63
6,CCOC(=O)CC1Sc2ccccc2NC1=O (stereo not shown),-7.75
7,c1ccc(C(c2nnnn2C2CCCCC2)N2CCc3ccccc3C2)nc1 (stereo not shown),7.86
8,COC(=O)c1ccc(NC(=O)CN2CCN(S(=O)(=O)c3cc(Cl)ccc3OC)CC2)cc1,10.2
9,COCCNCCOc1ccc(C(C)(C)c2ccccc2)cc1.O=C(O)C(=O)O,-2.39
10,C=CCOc1ccccc1CN1CCC(Oc2ccc(C(=O)N3CCCC3)cc2)CC1,-19.5
11,Cc1cccc(CSc2nnc(-c3ccccn3)n2N)c1,9.76
12,COc1ccccc1NC(=O)CN1CCN(CC(=O)Nc2ccc(OC)c(OC)c2)CC1,12
13,COc1ccc(C(=O)NC2CCCCC2)cc1OC1CCN(C(C)C)CC1,-30.9
14,OCC1(Cc2ccc(Cl)cc2)CCN(Cc2ccc(F)c(F)c2)CC1,-4.29
15,CN(CCc1ccccc1)C1CCCN(S(=O)(=O)c2cccc(F)c2)C1 (stereo not shown),-2.76
16,C/C=C(\C)C(=O)NCCN1C2=NC[C@H](C(C)C)N2C[C@H]1Cc1ccc(O)cc1,29.8
17,c1ccc2c(Nc3ccc4c(c3)OCCO4)c3c(nc2c1)CCCC3,-83.5
18,O=C(N/C(=C\c1ccc([N+](=O)[O-])cc1)C(=O)N1CCCCC1)c1ccco1,-41.5
19,CN(C)CCCN(C(=O)c1ccco1)c1nc2c(F)cc(F)cc2s1.Cl,-60.2
20,Cc1ccc(CNC(=O)CCS(=O)(=O)c2ccc3c(c2)CC(C)N3C(=O)C2CC2)cc1 (stereo not shown),0.306
21,c1ccc(CN2CCN(Cc3c[nH]c4ccccc34)CC2)cc1,15.3
22,CCOC(=O)C1(Cc2cccc(F)c2)CCN(Cc2cnn(CC)c2)CC1,-4.74
23,CCOC(=O)C1CCN(Cc2cn[nH]c2-c2ccc(C)cc2)CC1,-23.6
24,CCn1ccc(C(=O)NC2CCCC2)n1,8.64
25,CCOC(=O)C1(CCOc2ccccc2)CCN(Cc2ccc(O)cc2)CC1,-84.8
26,CN(CCNC(=O)C1CCC(=O)N(Cc2ccc(Cl)cc2)C1)CCc1ccccc1 (stereo not shown),-50.5

row,SMILES,"hERG current change (%, negative = inhibition) at 1uM [%]"
1,CCN1CCN(c2nc(-c3ccccc3Cl)nc3ccccc23)CC1.Cl,-39.1
2,Cc1cc(C)c[n+](-c2nc3ccccc3nc2[N-]S(=O)(=O)c2cccs2)c1,2.45
3,CN(C)c1ccc(CNS(=O)(=O)c2csc(C(N)=O)c2)cc1,13
4,O=C(CN1CCC(C(=O)c2ccc(F)cc2)CC1)NCc1ccccc1F,2.84
5,CC(C)(C)C(=O)NC1CCN(S(=O)(=O)c2ccccc2F)CC1,7.45
6,Cc1ccc(Cc2cc(C)n[nH]c2=O)cc1,27.1
7,CCCCCCOC(=O)C[N+](C)(C)CCOC1CC2CCC1(C)C2(C)C.[Cl-] (stereo not shown),-69
8,CCc1ccccc1NC(=O)CN1CCN(C(=O)C2CCN(C(=O)/C=C/c3ccccc3)CC2)CC1,-74.5
9,O=C(c1ccc2c(c1)OCO2)C1CCCN(Cc2cn[nH]c2-c2ccccc2)C1 (stereo not shown),-67.3
10,O=C(Oc1ccc(-c2nccc(-c3ccccn3)n2)cc1)c1cccc(C(F)(F)F)c1,5.53
11,Cc1ccccc1OCC(O)CN1CCN(C)CC1.Cl (stereo not shown),5.66
12,O=C(CN1CCOCC1)Nc1ccc(Br)cc1C(=O)c1ccccc1,-3.67
13,Cc1ccc(C(=O)N/C(=C\c2ccc(-c3ccc(Br)cc3)o2)C(=O)NCCCN(C)C)cc1,-84.2
14,CCn1ncc(NC(=O)Nc2cccc(C(F)(F)F)c2)c1C(N)=O,5.39
15,CCCC(=O)Nc1ccccc1NC(=O)CN(C)S(=O)(=O)c1ccccc1,9.94
16,CCOC(=O)C1(CCc2ccccc2)CCN(Cc2csc(C(C)=O)c2)CC1,-33.6
17,Cl.O=C(CN1CCN(C2CCCCC2)CC1)Nc1ccccc1-c1ccccc1,-70
18,COc1ccccc1OCCCC(=O)NC(C)c1ccccc1 (stereo not shown),8
19,O=c1c2ccccc2nc(-c2ccccc2)n1-c1nccs1,11.6
20,Cc1[nH]c2ccc(C(=O)N3CCN(Cc4ccccc4)CC3)cc2c1C,0.829
21,COc1ccc(CN2CCN(c3ccccn3)CC2)c(OC)c1C.O=C(O)C(=O)O,5.42
22,NC(=O)CSc1nc(-c2ccccc2)c(-c2ccccc2)o1,8.48
23,CC(=O)Nc1cc2c(cc1NC(=O)c1cnccn1)OCCO2,19.8
24,Cc1ccc(-n2cccn2)c([C@@H]2C[C@H]3CN(C)C(=O)[C@]34CCCN24)c1,-15
25,C[C@@H](C(=O)NCc1c(F)cccc1Cl)N1C(=O)N2CCc3c([nH]c4ccccc34)[C@@]2(C)C1=O,4.12
26,Clc1ccc(-c2nnc(NCCN3CCCC3)c3ccccc23)cc1,-55.1
